Bioassay records deposited in PubChem by National Center for Advancing Translational Sciences (NCATS).
ALDH1A1 block = blocks purified human ALDH1A1 activity; 220,000 compounds, 7.3% hits; P00352; Potency, µM (series often up to 75.3 µM), for inactives: at the highest dose activity, negative = inhibition, actives largely listed as inhibitors; Purified ALDH1A1, NADH fluorescence, propionaldehyde substrate;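 further: potency means the concentration at half of the fitted maximal effect; plate controls were no enzyme wells and a reference inhibitor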
Target sequence (P00352 whole entry, looked up): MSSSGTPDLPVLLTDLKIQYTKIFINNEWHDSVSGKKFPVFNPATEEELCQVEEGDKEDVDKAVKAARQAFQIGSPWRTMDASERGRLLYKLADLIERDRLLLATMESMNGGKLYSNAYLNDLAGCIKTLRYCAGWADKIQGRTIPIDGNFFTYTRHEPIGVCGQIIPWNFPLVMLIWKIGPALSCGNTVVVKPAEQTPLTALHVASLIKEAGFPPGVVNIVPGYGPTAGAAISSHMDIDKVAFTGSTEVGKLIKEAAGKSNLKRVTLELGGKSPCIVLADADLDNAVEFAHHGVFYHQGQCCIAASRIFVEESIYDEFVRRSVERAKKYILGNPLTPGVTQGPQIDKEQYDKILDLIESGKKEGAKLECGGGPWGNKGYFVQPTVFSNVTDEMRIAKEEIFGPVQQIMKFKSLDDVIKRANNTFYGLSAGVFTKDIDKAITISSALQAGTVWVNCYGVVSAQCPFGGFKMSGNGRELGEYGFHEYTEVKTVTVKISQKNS
IMPase inh = cell-permeable inhibitors of inositol monophosphatase (IMPase) | CHO-M1 cells, IP1 accumulation, HTRF TR-FRET ratio | 120,000 tested, under 10 active | inhibition (IP1 accumulation), % at 46.1 µM | P97697; active means well fitted curve in the direction sought with a large enough effect in the signal ratio, not every such curve was filed as active; inconclusive means small, poorly fitted or top-dose-only effect, or a change in a side signal; inactive means no such curve, though single readings can be large or run the other way; the % refers to the signal ratio;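 further: cells stimulated with carbachol in lithium chloride buffer; plate controls were DMSO basal wells for no effect and reference inhibitor wells for full effect; higher means more IMPase inhibition seen as more IP1 and lower FRET ratio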
Target sequence (P97697 whole entry, looked up): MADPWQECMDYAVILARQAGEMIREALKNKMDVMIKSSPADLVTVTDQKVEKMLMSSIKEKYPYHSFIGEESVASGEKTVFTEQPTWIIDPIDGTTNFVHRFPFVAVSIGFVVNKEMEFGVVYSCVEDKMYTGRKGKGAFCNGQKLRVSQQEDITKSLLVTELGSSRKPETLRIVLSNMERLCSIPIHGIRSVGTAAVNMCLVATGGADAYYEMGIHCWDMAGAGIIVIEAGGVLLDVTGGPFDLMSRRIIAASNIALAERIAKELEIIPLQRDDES
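Measured: the HTRF emission ratio (665/620 nm) plus the 620 nm donor channel, each fitted to the Hill equation to give AC50. Cells were CHO-M1 given compounds up to 46 uM and a 30 min carbachol stimulation at 37C.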
Luc counter = counter-screen: inhibitors of Kinase-Glo firefly luciferase; Q27757; Kinase-Glo luciferase, ATP luminescence, 8 min; Potency, µM (top dose mostly 38.3 µM), for the others: top-dose activity change, negative = inhibition, most hits filed as inhibitors; 200,000 compounds, 0.28% hits; active means well fitted inhibition curve with a large enough effect; inconclusive means small, poorly fitted or top-dose-only effect; further: potency means the concentration at half of the fitted maximal effect; nearly all actives have a fitted effect of over 60% in size
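Substrate mix (final 50 mM imidazole pH 7.2, 50 mM KCl, 7 mM MgCl2, 10 uM ATP, 0.01% Tween 20, 0.05% BSA) plus pin-tool compound, then Kinase-Glo detection mix; 8 min ambient, luminescence read.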
HPGD inh = HPGD (human) dehydrogenase inhibition. P15428. purified HPGD, NADH fluorescence kinetic, PGE2 substrate. Potency, µM, without a hit: at the highest dose activity change, negative = inhibition, actives largely listed as inhibitors. 150,000 compounds, 4.3% hits. AID 894; further: potency means the concentration at half of the fitted maximal effect
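20 nM HPGD preincubated 15 min at room temperature with compound in 50 mM Tris-HCl pH 8, 0.01% Tween 20. Started with 1 mM NAD+ and 30 uM prostaglandin E2; NADH fluorescence (360/450 nm) read 5 times over 30-s intervals, last minus first.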
PNC inhibitor = perinucleolar compartment assembly inhibition; PC3M PTB-GFP, PNC prevalence imaging, 16 h; stronger effect = lower value; activity change (PNC), negative = inhibition, % at 10 µM; 140,000 compounds, 3.1% hits;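 active means readout at or below -70, meaning at least 70% loss of cells showing the perinucleolar compartment, a nuclear body marking cancer cells; inconclusive means readout between -30 and a set limit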;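 further: plate controls were DMSO wells for no effect and camptothecin positive control wells for full effect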
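Read-out is percentage of cells bearing a perinucleolar compartment, from automated 20x imaging of fixed, Hoechst-stained PC3M PTB-GFP cells. Cells were seeded 4 h, then exposed 16 h to compound (23 nl of library stock) in duplicate plates.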
LMNA splice mod = LMNA splicing modulation; HeLa LMNA splicing GFP/RFP minigene ratio, 48 h; 200,000 compounds, 0.01% hits; Potency, µM (series often up to 46.1 µM), for inactives: top-dose ratio change, negative = inhibition, actives largely listed as inhibitors; active means well fitted inhibition curve with a large enough effect in the signal ratio, with a control signal flat, not every such curve was filed as active; inconclusive means small, poorly fitted or top-dose-only effect, or effect the other way, or a change in a side signal; the % refers to the signal ratio; further: potency means the concentration at half of the fitted maximal effect
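S3 HeLa cells stably expressing lamin A-EGFP splicing minigene plus DsRed2, 600 cells/well, 48 h compound exposure at 37C. Laser-scanning cytometry; analysed as GFP (500-530 nm)/RFP (575-640 nm) total intensity ratio; 0.5% DMSO vehicle.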
* hit, by the source's call; ? = inconclusive; / = not tested or not shown; [ ] = another dose, or the depositor's remark. This is a sample that favours compounds with a hit; in the whole collection about 10% have one here. Unless noted, the call rests on the fitted dose curve; in most records, active means well fitted inhibition curve with a large enough effect (not every such curve was filed as active); inconclusive means small, poorly fitted or top-dose-only effect, or another doubt; inactive means no such curve, though single readings can be large or run the other way. Unless noted, on the % scale 0 is the no-effect control and ±100 the full control effect.

SMILES	ALDH1A1 block	IMPase inh	Luc counter	HPGD inh	PNC inhibitor	LMNA splice mod
CC(C)(O)C1C2OC(=O)C1[C@]1(O)CC3O[C@@]34C(=O)OC2[C@@]14C (stereo partly drawn)	11%	/	-4%	-9%	/	/
COC(=O)C[C@]1(C(=O)OC)CN(C#N)N(c2ccc(Cl)cc2)C12c1ccccc1-c1ccccc12	-4%	7	0%	-26%	-100*	?
Cn1c(O)c(/C=C/C=Nc2ccccc2)c(=O)n(C)c1=S	13µM*	1	/	/	-17	-17%
CC(C)(C)C(=O)C1C(=O)c2ccccc2C1=O	16µM*	/	/	-11%	/	/
CN1[C@@H](CC(=O)c2ccccc2)CCC[C@@H]1C[C@@H](O)c1ccccc1	-4%[20.9 µM]	3[20.6 µM]	2%[17.1 µM]	-4%	/	-11%
O=C(CNC(=O)c1cccs1)OCC(=O)c1ccc([N+](=O)[O-])cc1	0.32µM*	/	-3%	/	/	/
CC/C(=N\Nc1cccc2ccccc12)c1c(O)[nH]c(=O)[nH]c1=O	14µM*	/	-1%	?	2	-12%
CN1C(=O)N(C)C(=O)C2(Cc3ccccc3N3CCOCC32)C1=O (stereo not drawn)	20µM*	7	-2%	-12%	-29	-18%
Nc1ccc(-c2ccc(N)c(Cl)c2)cc1Cl	?	/	/	-10%	/	/
O=C1NC(=O)C2(Cc3ccccc3N3CCCC32)C(=O)N1c1cccc(Cl)c1 (stereo not drawn)	?	0	2%	-7%	-7	0%
COc1ccc(OC)c(NC(=O)Cn2cc(C(=O)c3ccccc3)c3ccccc32)c1	/	-1	/	/	/	/
CN(C)NC(=O)CCC(=O)O	1%	/	/	-5%	/	/
CCN1C[C@]2(C)CC[C@H](OC)[C@@]34[C@H]1C1(OCO[C@@]15C[C@H](OC)C1C[C@]3(O)C5[C@H]1OC)[C@@H](O)[C@H]24	2%	/	-3%	1%	/	/
CC1=NN(c2ccccc2)C(=O)/C1=C/c1c(O)[nH]c(=O)[nH]c1=O	?	/	0%	/	/	/
CCC(=NCCN1CCOCC1)c1c(O)n(-c2ccccc2C)c(=O)[nH]c1=O	?	-16	-8%	-9%	-15	0%
COc1cc(/C=C2\C(=O)NC(=O)N(c3ccccc3)C2=O)cc(OC)c1OC	13µM*	1	-4%	?	-29	-4%
CCN1CCN(P2(=O)C=C(c3ccccc3)OC(c3ccccc3)=C2)CC1	14µM*	-12	-2%	-7%	-29	6%
ClC1=C(Cl)C(Cl)(Cl)C(Cl)=C1Cl	28µM*	/	/	-8%	/	/
Oc1cccc(Cl)c1	2%	/	/	-7%	/	/
COc1c(C(C)(C)C)cc([N+](=O)[O-])c(C)c1[N+](=O)[O-]	?	/	/	-8%	/	/
CC(=O)O[C@@H]1C[C@@]2(C)C(c3ccoc3)C[C@H]3O[C@]32[C@]2(C)C(=O)C(O)=C3C(C)(C)C(=O)C=C[C@]3(C)C12 (stereo partly drawn)	1%	/	1%	-8%	/	/
COc1ccc(N2C(=O)NC(=O)/C(=C/c3ccc4c(c3)Cc3ccccc3-4)C2=O)cc1	?	/	0%	/	/	/
C[C@H](NC(=O)[C@@H](N)Cc1ccc(O)cc1)C(=O)N[C@@H](Cc1ccccc1)C(=O)N[C@@H](Cc1ccccc1)C(N)=O	-7%	/	/	/	/	/
N#CCc1ccccc1	2%	/	/	-8%	/	/
COc1ccccc1OCC#CCN1CCCCCC1	28µM*	/	2%	/	/	/
SMILES	ALDH1A1 block	IMPase inh	Luc counter	HPGD inh	PNC inhibitor	LMNA splice mod
OCC(CBr)(CBr)CBr	18µM*	/	/	-9%	/	/
O=C(N/N=C/C1C(=O)NC(=S)N(c2ccccc2)C1=O)c1cc(Br)c(O)c(Br)c1 (stereo not drawn)	13µM*	/	1%	/	/	/
Clc1ccc(CNC2CN3CCC2CC3)cc1 (stereo not drawn)	10%	/	-2%	1%	-80*	5%
Cc1cc(/C=C2/C(=O)NC(=O)N(C)C2=O)c(C)n1-c1ccccc1	2%	/	-6%	/	/	?
Cc1ccc(C(=O)n2c(N)nc3ccccc32)cc1	7%	/	11µM*	/	/	/
Nc1c2c(nc3sc4c(c13)CCCCC4)CCCC2	?	/	-12%	-17%	-113*	?
Cc1cc(OCc2ccc([N+](=O)[O-])cc2)c2c3c(c(=O)oc2c1)CCCC3	28µM*	6	-2%	?	22	1%
CCC(C)c1ccc(N2C(=O)NC(=O)/C(=C/c3cccn3CCOc3ccc(C)cc3)C2=O)cc1 (stereo not drawn)	7%	5	3%	-12%	1	-17%
CCc1cccc(CC)c1N(COC)C(=O)CCl	3%	/	0%	-3%	/	-5%
CCCC(C)C1C(C#N)=C(N)Oc2c1c(=O)oc1ccccc21 (stereo not drawn)	-2%	11	-1%	?	13	-13%
CNC(=O)Oc1ccc2c(c1)C(=O)c1ccccc1CO2	11µM*	6	-4%	-23%	-7	-3%
C=CCN(c1ccc(C(=O)N(CC)CC)cc1)S(C)(=O)=O	-3%	-18[1.84 µM]	0%	-22%	-23	-8%
Cc1cc(OC(=O)CCNC(=O)OC(C)(C)C)c2c3c(c(=O)oc2c1)CCC3	1.8µM*	13	-1%	?	-109*	?
CC(C)CCNC(=O)c1cc(C(=O)c2cc(Br)ccc2O)cn(CCC(C)C)c1=O	-4%	/	-2%	/	/	/
Cc1nn(-c2ccccc2)c2c1C(c1ccc3c(c1)OCO3)SCC(=O)N2 (stereo not drawn)	-16%	-8	-4%	8.9µM*	18	-2%
O=[N+]([O-])c1ccc(N2CCNCC2)cc1N1CCCCC1	?	/	-1%	/	/	/
CCC(=Nc1cc(OC)ccc1OC)c1c(O)[nH]c(=O)[nH]c1=O	?	8	-4%	25µM*	48	?
COc1cc(/C=N/NP(=S)(c2ccccc2)c2ccccc2)ccc1O	?	1	1%	-21%	36	3%
N=C(N)n1cc(/C=N\N=C(N)N)cn1	-3%[13.5 µM]	/	-10%[7.66 µM]	-13%	/	/
CCOC(=O)CN1C(=O)C2(C(C#N)=C(N)Oc3ccccc32)C(C(=O)OC)=C1C (stereo not drawn)	7.9µM*	5	12%	-3%	?	4%
O=[N+]([O-])c1ccccc1CNCCc1ccc(F)cc1	?	0	-5%	-3%	-5	-4%
COc1ccc(OC)c(N2C(=O)NC(=O)/C(=C\c3ccc([N+](=O)[O-])s3)C2=O)c1	25µM*	/	-7%	/	/	-54%[46 µM]
Cc1cc(C=C2C(=O)NC(=S)NC2=O)c(C)n1-c1ccc2c(c1)OCO2	2.8µM*	-3	?	8.9µM*	?	?
COc1ccc(CCn2c(O)c(C=NCc3ccc4c(c3)OCO4)c(=O)[nH]c2=O)cc1OC	5µM*	1	-1%	-4%	6	4%
CCCOc1ccc2[nH]cc(C3=CCNCC3)c2n1	?	-1	-5%	?	/	/
CC1=C2C(=O)[C@@H]3[C@@H](CC=C4C[C@@H](O)CC[C@@]43C)[C@H]2CC[C@@]12O[C@H]1C[C@H](C)CN[C@H]1[C@@H]2C	5%[13.5 µM]	/	0%[7.66 µM]	-6%	/	/
